Compound activity: PubChem, National Center for Advancing Translational Sciences (NCATS)
HCV inh: blocks hepatitis C virus; Huh7.5.1 HCVcc-Cre infection, luciferase reporter, 44 h; Potency, µM (top dose mostly 41.8 µM), for inactives: at the top dose activity change, negative = inhibition, hits mostly inhibitors; hit rate 3.4% among 340,000; active means well fitted inhibition curve with a large enough effect; inconclusive means small, poorly fitted or top-dose-only effect, or another doubt; inactive means no such curve, though single readings can be large or run the other way; further: potency means the concentration at half of the fitted maximal effect; on the % scale 0 is the no-effect control and ±100 the full control effect
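1,000 cells/well; 4 h culture; + compound; + HCVcc-Cre (~0.5 moi); 44 h; luciferase substrate, RT 15 min; read 15 sec.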
Marburg entry inh: Marburg virus entry inhibition; Marburg virus pseudotyped entry inhibition, cell reporter; Potency, µM (highest dose often 37.8 µM), without a hit: at the top dose activity change, negative = inhibition, actives largely listed as inhibitors; hit rate 1.8% among 300,000; AID 540276; calls by dose curve; tested in HEK293 cells; further: potency means the concentration at half of the fitted maximal effect; on the % scale 0 is the no-effect control and ±100 the full control effect
FMDV inh: blocks foot and mouth disease virus; FMDV antiviral cell-based qHTS; Potency, µM (doses to about 57.9 µM), inactives show at the top dose activity change, negative = inhibition, actives largely listed as inhibitors; hit rate 1.2% among 410,000; calls by dose curve; tested in HEK293T cells; further: read-out not given here; potency means the concentration at half of the fitted maximal effect; on the % scale 0 is the no-effect control and ±100 the full control effect; nearly all actives have a fitted effect of over 45% in size
LASV entry inh: Lassa virus entry inhibition; Potency, µM (series often up to 37.9 µM), without a hit: top-dose activity change, negative = inhibition, usual class: inhibitors; hit rate 1.2% among 300,000; Lassa virus pseudotype entry inhibition, cell reporter; AID 540256; calls by dose curve; tested in HEK293 cells; further: potency means the concentration at half of the fitted maximal effect; on the % scale 0 is the no-effect control and ±100 the full control effect; nearly all actives have a fitted effect of over 50% in size
HCMV inh: human cytomegalovirus inhibition | AID 1259415 | HFF cells, HCMV-luciferase reporter, 72 h; active compounds read low | activity change, negative = inhibition, % at 57.5 µM | hit rate 4.5% among 410,000; in the data active means activity change below about -60%; inconclusive means no clear call, values can overlap the other calls; inactive means above about -39%; further: on the % scale 0 is the no-effect control and ±100 the full control effect
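After 16 h attachment at 37C, HFF cells received test compound and HCMV-luciferase (1 PFU/cell); reporter luminescence read 72 h later, data normalized against buffer-only and known inhibitor Salinomycin.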
SARS PLP yeast: blocks SARS-CoV papain-like protease in a yeast assay. S. cerevisiae expressing SARS-CoV PLpro, growth rescue. Potency, µM (top dose mostly 32.9 µM), for inactives: at the top dose activity, positive = growth rescue, most hits filed as activators. hit rate 0.19% among 330,000; calls by dose curve; further: potency means the concentration at half of the fitted maximal effect; 0% is about no effect; nearly all actives have a fitted effect of over 55% in size
The depositor's hits bear a star; u = inconclusive; x = no result given; + = active, no number; ! = a repeat was not active; [ ] = remark or other dose. Shown are actives, neighbours in structure and some others; about 8% of the full set was active somewhere.

SMILES	HCV inh	Marburg entry inh	FMDV inh	LASV entry inh	HCMV inh	SARS PLP yeast
O=C(c1ccc(COc2ccccc2Cl)o1)N1CCN(c2ccccc2)CC1	u	x	-16%	x	29	-3%
CCn1c(/C=C/c2ccc(O)c(O)c2)nc2ccccc2c1=O	-22%	x	-29%	x	-16	4%
CNC(=S)Nc1cccc([N+](=O)[O-])c1	6%	-2%[46.1 µM]	-8%	6%	-3	0%
CS(=O)(=O)CCNCc1ccc(-c2ccc3ncnc(Nc4ccc(OCc5ccccc5)cc4)c3c2)o1	x	x	x	16µM*	x	x
O=C1N(Cc2ccc(Br)cc2)c2cccc(Br)c2[C@@]12O[C@H](COc1ccccc1)CC1=CCCC12 (stereo partly drawn)	x	11%[14.2 µM]	x	x	x	x
CC(=O)OC1C(=O)OCC23CCC4(C)OC4C2OC2CC(OC(=O)C=CC=CC(=O)OCCC1C)C3(C)C21CO1 (stereo not drawn)	x	u	x	u	-96*	x
COc1ccc(Br)cc1/C(C)=N/NC1=NCCN1	u	u	u	u	u	-7%
COc1ccc(CCN(C)Cc2nc(-c3cnccn3)no2)cc1OC	8%	x	5.6µM*	x	9	-1%
COc1ccc(C)cc1NC(=O)C1CCN(S(=O)(=O)c2ccc3[nH]c4c(c3c2)CCCCC4)CC1	x	x	-3%	12%[46.1 µM]	u	x
CCCCC1CCC(C(=O)N2CC(=O)Nc3ccc(Cl)cc3C2c2ccc(F)cc2)CC1 (stereo not drawn)	x	u	-13%	-23%[46.1 µM]	14	x
COc1ccc(Oc2nc(C)nc3c2oc2ccccc23)cc1	8.9µM*	u	u	u	-68*	8%
Cc1ccc(Nc2nc3ccccc3c(=O)s2)cc1C	9%	1%	31%	6%	-73*	12%
COc1ccccc1C(=O)NC(=S)Nc1ccc(Cc2ccncc2)cc1	u	x	-16%	x	-76*	-3%
COc1cc2c(cc1OC)-c1cc3nc4ccccc4nc3n1C(C)(C)C2	x	x	-25%	x	x	x
Cc1ccc(NC(=O)CSc2nc3ccc(NC(=O)COc4ccc(C)cc4)cc3s2)cc1	x	3%[46.1 µM]	-27%	-1%[46.1 µM]	-19	x
Cc1ncc2c(c1CNC(=O)CN1CCCC1)CCN(C(=O)c1ccc(F)cc1F)C2	x	x	1%	x	x	x
CCOC(=O)c1c(SCC(=O)Nc2nc3ccc(C)cc3s2)nc(=O)[nH]c1C	x	x	2%	-1%[46.1 µM]	13	x
CNS(=O)(=O)c1cnccc1N1CCN(c2cccc(Cl)c2)CC1	-6%	1%	-29%	5%	-15	x
COc1cccc(Nc2nc(C)nc3c2oc2ccccc23)c1	11µM*	u	-25%	25%[46.1 µM]	32	-4%
O=C(NCc1ccccc1F)C1CCN(c2nn3cc(-c4ccc(F)cc4)nc3s2)CC1	x	x	35%	u	0	x
Cc1oc2ccc(O)cc2c1C(=O)c1ccc([N+](=O)[O-])cc1	-7%	-10%	35µM*	-11%	-16	-58%
NC(N)=NCc1cccc(I)c1	7.1µM*	u	u	u	-66*	x
Oc1ccc(/C=N/n2c3ccccc3c3ccccc32)cc1	10µM*	-4%	-22%	-11%	2	-33%
COc1ccc(NC(=O)NC[C@@H]2CC[C@@H](Cc3ccc(-c4ccccc4)cc3)O2)cc1	4.5µM*	x	-20%	x	-27	-9%
O=c1c2ccccc2nc(/C=C/c2ccc(O)cc2)n1-c1ccc(O)cc1	u	x	-19%	x	-19	-2%
SMILES	HCV inh	Marburg entry inh	FMDV inh	LASV entry inh	HCMV inh	SARS PLP yeast
O=C(Nc1ccc([N+](=O)[O-])cc1)Nc1ccon1	-1%	u	-22%	-9%[46.1 µM]	-86*	5%
Cc1cccc(NC(=O)C(Cc2ccccc2)n2cccc2)c1C (stereo not drawn)	x	0%[46.1 µM]	-13%	x	21	x
CCN(CCCNC(=O)c1cc2cc3ccc(OC)cc3nc2s1)c1ccccc1	x	u	12%	u	-77*	-11%
O=[S+]1([O-])N[C@@H]2Cc3ccccc3[C@@H]2Oc2cc(Br)ccc21	x	x	x	-3%[46.1 µM]	x	x
COc1cc(NC(=O)c2c(-c3ccccc3Cl)noc2C)c2ncccc2c1	u	20%[46.1 µM]	-30%	u	-23	x
COc1ccc(NC(=O)c2cc(-c3ccccc3O)n[nH]2)cc1Cl	-25%	u	7%	-2%[46.1 µM]	-2	2%
Cc1ccc(C(=O)NC2CCCc3c2cnn3-c2ccc(F)cc2F)cn1 (stereo not drawn)	x	x	x	x	-86*	-2%
COc1ccc(-c2cc(C(=O)N3CCN(c4ccccn4)CC3)c3ccccc3n2)cc1	u	u	18%	u	58	-18%
N#Cc1ncc(N=Cc2ccc(N(CCCl)CCCl)cc2)s1	u	0.79µM*	-27%	0.71µM*	-32	x
CC(=O)OC(C)(C)/C=C/C(=O)C(C)(O)C1C(O)CC2(C)C3CC=C4C(CC(O)C(=O)C4(C)C)C3(C)C(=O)CC12C (stereo not drawn)	u	u	32µM*	0.13µM*	-98*	x
Oc1ccc(CCNc2ncnc3ccc(Cl)cc23)cc1	3.2µM*	x	10µM*	x	-98*	-3%
CCOc1ccccc1CNC(=O)C1CCN(c2nn3cc(-c4ccc(F)cc4)nc3s2)CC1	x	x	33%	14%[46.1 µM]	+	x
Cc1cccc(NC(=O)Cn2c(=O)c3cccn3c3ccccc32)c1C	x	x	-9%	u	-16	x
Cc1cc(C)c(NC2=NCCS2)cc1C	x	x	-15%	x	-89*	x
COc1ccc(-c2noc(C3CC(=O)N(c4ccc(C)c(F)c4)C3)n2)c(OC)c1 (stereo not drawn)	x	x	0%	1%[46.1 µM]	14	x
CCN1/C(=C/c2cc[n+](C)cc2)C=Cc2cc(C)ccc21	5µM*	u	5µM*	u	-100*	6%
